Assay [1] deals with Cellular tumor antigen p53 (Homo sapiens) (UniProt P04637). The assay can be described thus: Primary qHTS for small molecule compounds that upregulate eGFP-tagged delta133p53alpha (in N-terminal) cells. (AID 2060322). Also: nearly all actives have a fitted effect of over 75% in size. Also: potency is read from the fitted curve at half-maximal effect.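 As to activation: cells pre-induced with doxycycline then dosed without doxycycline; series mostly up to about 56 µM; 0% = DMSO vehicle and 100% = reference activator.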 The note with it: NCI-H358 eGFP-delta133p53alpha fluorescence, 24 h; activation: stronger effect = higher value. An outline of the steps: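 NCI-H358 cells pre-induced 24 h with 10 ng/ml doxycycline for eGFP-delta133p53alpha, plated dox-free and exposed 24 h at 37C to titrated compounds. Fixed, Hoechst-stained; gated GFP peak intensity by laser scanning cytometry, normalized to DMSO (0%) and 57.5 uM 5-azacytidine (100%).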
On the technique in general: Quantitative high-throughput screening tests each substance at several concentrations.

Assay [2] concerns the target Aldehyde dehydrogenase, mitochondrial (Homo sapiens) (UniProt P05091). The assay is described as follows: qHTS for Inhibitors of the Aldehyde Dehydrogenase Family (ALDH2) Primary screen (AID 2061308).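 Also: plate controls were vehicle for no effect and reference inhibitor for full effect; nearly all actives have a fitted effect of over 55% in size.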
The target in assay [3] is Retinaldehyde dehydrogenase 3 (Homo sapiens) (UniProt P47895). The assay is described as follows: qHTS for Inhibitors of the Aldehyde Dehydrogenase Family (ALDH1A3) Primary screen (AID 2061315).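 Also: plate controls were DMSO vehicle for no effect and reference inhibitor for full effect.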
Assay [4] can be described thus: BET inhibitor-based combinations targeting novel dependencies in MECOM-rearranged (r) AML: SET-2 cell line (AID 2202231). Also: nearly all actives have a fitted effect of over 35% in size. Also: potency is read from the fitted curve at half-maximal effect.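 As to viability: plate controls were DMSO treated cells for no effect and wells without cells for full effect.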 The note with it: SET-2 AML cells viability, CellTiter-Glo luminescence, 48 h; viability: stronger effect = lower value, concentration not given here. The procedure, abridged:
(§1)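 500 cells/well; 11-pt dose curve; 48 h, standard incubator; CellTiter-Glo luminescence after 15 min RT; DMSO/empty-well normalization; AUC plus Z-AUC (mean-centered within each line).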
(In ATP-based viability assays light output follows the ATP content of the culture.)

Assay [5] can be described thus: BET inhibitor-based combinations targeting novel dependencies in MECOM-rearranged (r) AML: UCSD-AML1 cell line (AID 2202235). Also: nearly all actives have a fitted effect of over 40% in size. Also: potency is read from the fitted curve at half-maximal effect. The procedure, abridged: (§2)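 Cells were plated at 500 per well and exposed to each drug across an 11-point dose range for 48 hr at standard incubator conditions. Viability was read by CellTiter-Glo luminescence, and activity was expressed as AUC and per-cell-line Z-transformed AUC.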

Assay [6] in a line: BET inhibitor-based combinations targeting novel dependencies in MECOM-rearranged (r) AML: HNT-34 cell line (AID 2202234). Also: nearly all actives have a fitted effect of over 35% in size. Also: potency is read from the fitted curve at half-maximal effect. An outline of the steps:
as §2

Assay [7] is described as follows: BET inhibitor-based combinations targeting novel dependencies in MECOM-rearranged (r) AML: AML-194 cell line (AID 2202237; also: nearly all actives have a fitted effect of over 40% in size; also: potency is read from the fitted curve at half-maximal effect). An outline of the steps: as §1
Assay [8] is described as follows: BET inhibitor-based combinations targeting novel dependencies in MECOM-rearranged (r) AML: AML-191 cell line (AID 2202236; also: nearly all actives have a fitted effect of over 35% in size; also: potency is read from the fitted curve at half-maximal effect). The procedure, abridged:
as §1

Assay [9] is described as follows: BET inhibitor-based combinations targeting novel dependencies in MECOM-rearranged (r) AML: MV-4-11 cell line (AID 2202233). Also: nearly all actives have a fitted effect of over 45% in size. Also: potency is read from the fitted curve at half-maximal effect. The procedure, abridged: as §2

“And” between values parts separate entries of the source, which are not always exact repeats. Equal values may be shown once. Records with an inconclusive call do not appear. Values without a mark were called inactive. The source made the active and inactive calls. Calls follow the shape of the dose curve; as a rule, active = well fitted curve in the direction sought with a large enough effect; inconclusive = small, poorly fitted or top-dose-only effect, or another doubt; inactive = no such curve, though single readings can be large; an effect the other way counts as inactive or inconclusive.

The term viability denotes a read-out of living cells in per cent, often relative to untreated cells.

Cellular tumor antigen p53 (Homo sapiens), sequence (P04637 whole entry, looked up): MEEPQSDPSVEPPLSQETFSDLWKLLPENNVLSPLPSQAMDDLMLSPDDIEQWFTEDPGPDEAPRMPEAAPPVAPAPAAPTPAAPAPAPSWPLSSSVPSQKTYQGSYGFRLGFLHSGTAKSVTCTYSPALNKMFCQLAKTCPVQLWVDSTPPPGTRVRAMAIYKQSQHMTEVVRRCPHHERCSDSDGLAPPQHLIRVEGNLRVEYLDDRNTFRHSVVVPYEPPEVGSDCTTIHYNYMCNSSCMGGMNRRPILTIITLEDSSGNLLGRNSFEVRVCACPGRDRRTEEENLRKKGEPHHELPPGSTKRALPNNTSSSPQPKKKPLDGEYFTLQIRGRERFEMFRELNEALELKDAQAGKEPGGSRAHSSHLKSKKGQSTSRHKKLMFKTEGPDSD

On to `Cc1c(NC(=O)c2cc(C(N)=O)nc3cc(F)ccc23)c(C(F)(F)F)nn1Cc1ccc(C#N)cc1`, for which the activation in [1] is 14.3%. Besides, the Potency result in assay [2], in assay [3] and in assay [5] was “inactive” each time. In addition, the viability in [4] is 101%.
Consider `O=C(O)c1ccc(CCCc2ccc(OCCc3ccc(F)cc3)cc2)o1`, for which the activation in assay [1] is -3.57%. Besides, the Potency result in [2], in assay [3], in assay [6], in [5] and in assay [7] was “inactive” throughout. In assay [4], the Potency is 20.9 µM (active).
In the case of `COCCNCc1ccc(-c2cc3nccc(Oc4ccc(NC(=O)C5(C(=O)Nc6ccc(F)cc6)CC5)cc4F)c3s2)nc1`, the Potency in [1] was 19 µM (active); in [4], 13.2 µM (active); in assay [6], 2950 nM (active); in [5], 8.33 µM (active); in [8], 8.33 µM (active); in assay [7] it was 5.25 µM (active). Moreover, the Potency result in [2] and in [3] was “inactive” each time.
Take `O=C1CCCC2=C1C(c1[nH]ncc1Cl)N=C(Nc1nc3ccccc3o1)N2` (stereo not given): in [1], the activation was -17.4% and 19.7%. For the same compound, the Potency entry in [2], in [3] and in [7] was “inactive” throughout. Further, the viability in assay [4] is 78.9%. The Potency in assay [9] was 10.5 µM (active); in assay [8], 16.6 µM (active).
On to `COc1cc2c(N3CCN(C(=O)Nc4ccc(OC(C)C)cc4)CC3)ncnc2cc1OCCCN1CCCCC1`, for which the activation in assay [1] is 54% and 21.4%. The Potency entry in [2] and in assay [3] was “inactive” each time. Besides, the viability in assay [4] is 95.3%. Also, the Potency in assay [9] was 0.59 µM (active); in assay [7], 23.5 µM (active).
`CCN(CCO)CCCOc1ccc2c(Nc3cc(CC(=O)Nc4cccc(F)c4)[nH]n3)ncnc2c1`: the activation in assay [1] is -6.72% and 29.5%. The Potency result in assay [2] and in [3] was “inactive” in each case. For the same compound, the viability in assay [4] is 100%. Moreover, the Potency in assay [9] is 0.0525 µM (active); in assay [8] it was 0.0934 µM (active).
For `CN(C)C(=O)c1ccc(S(=O)(=O)c2ccc(NC(=O)[C@@](C)(O)C(F)(F)F)c(Cl)c2)cc1`, the activation in assay [1] was 17.9% and -11.6%. Also, the Potency entry in assay [2], in assay [3] and in assay [5] was “inactive” each time. For the same compound, the Potency in assay [4] was 7.42 µM (active); in assay [9], 4.68 µM (active).
For `C=C1C[C@@]2(O)O[C@@]3(C[C@H]2C(C)C)[C@@H](C)CC[C@@H]13`, the activation in assay [1] was 3.34%. Besides, the Potency result in assay [2], in assay [3], in assay [9], in [6], in [5] and in assay [7] was “inactive” each time. In [4], the viability is 112%.
On to `COc1cc(Nc2nc3ccccc3nc2NS(=O)(=O)c2ccc(NC(=O)c3ccc(C)c(OC)c3)cc2)cc(OC)c1`, for which, in assay [1], the activation is -16.4% and -17%. Moreover, the Potency result in assay [2], in [3], in [9], in assay [6], in [5] and in [7] was “inactive” in each case. In [4], the viability was 111%.
Regarding `Cn1ncc(Cl)c1-c1cc(C(=O)N[C@H](CN)Cc2cccc(F)c2)sc1Cl`, the Potency in assay [1] was 30.1 µM (active); in assay [4], 9.34 µM (active); in assay [6], 16600 nM (active); in assay [8], 16.6 µM (active). The Potency result in assay [2] and in assay [3] was “inactive” in each case.
For the compound `Cc1c(C)n(Cc2ccc(-c3ccccc3C(=O)O)cc2)c2ccc(C(=O)N[C@@H](C)c3ccc([N+](=O)[O-])cc3)cc12`, the activation in assay [1] was 21.3% and -1.79%. Also, the Potency result in assay [2], in [3], in [6], in assay [5], in assay [8] and in [7] was “inactive” in each case. The viability in assay [4] is 111%.
In the case of `O=C(O)CCCc1c[nH]c2ccccc12`, the activation in [1] is -8.68% and -9%. For the same compound, the Potency entry in assay [2], in [3], in [6], in [8] and in [7] was “inactive” each time. Moreover, the viability in assay [4] is 116%.
In the case of `Cc1ncc(Cl)cc1NCc1ccc(C(=O)NC(CC2CCCC2)C(=O)NC2CC2)s1` (stereo not given), the activation in assay [1] was 3%. Moreover, the Potency result in assay [2] and in assay [3] was “inactive” throughout. In assay [4], the viability is 107%. Also, the Potency in assay [9] was 18.6 µM (active); in assay [5], 0.833 µM (active); in [8], 5.9 µM (active).
In the case of `O=C(NOCC(O)CO)c1ccc(F)c(F)c1Nc1ccc(I)cc1F` (stereo not given), the activation in assay [1] is 0.955%. The Potency result in assay [2] and in [3] was “inactive” throughout. Further, the viability in [4] was 80.7%. Moreover, in [6], the Potency is 209 nM (active).
For `Cn1cc(-c2ccc3c(c2)CCN3C(=O)Cc2cccc(C(F)(F)F)c2)c2c(N)ncnc21`, the activation in [1] is -11.6%. Moreover, the Potency entry in assay [2], in assay [3] and in assay [7] was “inactive” each time. For the same compound, the viability in assay [4] was 105%. The Potency in assay [9] was 9.34 µM (active); in [8], 18.6 µM (active).
For `Nc1ccc(C(=O)Nc2cccc(-c3nc(N4CCOCC4)c4oc5ncccc5c4n3)c2)cn1`, the activation in assay [1] is 2.12%. Further, the Potency result in assay [2] and in assay [3] was “inactive” each time. In addition, the Potency in assay [4] is 16.6 µM (active); in assay [6] it was 14800 nM (active); in assay [5] it was 9.34 µM (active); in assay [8] it was 9.34 µM (active); in [7], 8.33 µM (active).
In the case of `Cc1cc(-c2cc(OC(=O)c3ccccc3)ccc2Cl)cc2nnc(Nc3ccc(OCCN4CCCC4)cc3)nc12`, the activation in assay [1] is -29.5%. The Potency entry in assay [2], in assay [3] and in assay [8] was “inactive” in each case. In assay [4], the viability is 115%. Also, the Potency in [6] is 456 nM (active).
As for `Cn1ncnc1[C@H]1c2n[nH]c(=O)c3cc(F)cc(c23)N[C@@H]1c1ccc(F)cc1`, the activation in assay [1] was -4.3% and 20.1%. Also, the Potency entry in [2] and in assay [3] was “inactive” each time. In addition, the Potency in [4] was 3.72 µM (active); in assay [6], 166 nM (active); in [8], 1.86 µM (active); in assay [7], 1.86 µM (active).
For `COc1cc(Nc2c(C#N)cnc3cc(OCCCN4CCN(C)CC4)c(OC)cc23)c(Cl)cc1Cl`, the Potency is 30.9 µM (active) and 23.9 µM (active) in assay [1]; 16.6 µM (active) in [4]; 3.32 µM (active) in assay [9]; 590 nM (active) in [6]; 8.33 µM (active) in assay [5]; 7.42 µM (active) in [7]. Besides, the Potency entry in assay [2] and in assay [3] was “inactive” each time.

The record behind these values is PubChem BioAssay (NCATS).
